Source: PubChem BioAssay
Sampled rows, rich in hits. Any-hit rate of the full collection: about 2.8%.
EBV LMP1 NFkB: Epstein-Barr LMP1 NF-kappaB reporter inhibition | inhibition, % at 12.5 µM | LMP1-induced NF-kappaB luciferase reporter cells, luminescence | 0.69% of 350,000 active | AID 504558; in the data active = inhibition above about 41%; inconclusive = no clear call, values can overlap the other calls;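 also: 0% = neutral control wells and 100% = reference inhibitor control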
Shn3 3UTR inh: reduces Shn3 3'UTR luciferase signal in osteoblasts; inhibition, % at 12.5 µM; Clone20 osteoblast Shn3 3'UTR firefly luciferase, 24 h; 0.52% of 360,000 active;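 active = mean inhibition of at least 75% with every replicate also reaching 75%; inconclusive = mean inhibition at least 75% but some replicate below; inactive = mean inhibition below 75%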;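 also: 0% = median of neutral control wells and 100% = pilot-screen positive control compound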
Glyco luc inh: blocks N-linked glycosylation in D54 reporter cells; D54 ERlucT glycosylation luciferase reporter, 24 h; percent of 100 nM tunicamycin response; AID 588692; 0.23% of 360,000 active; reporter increase, % at 12.5 µM;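 active = mean luciferase reporter signal, scaled so untreated is 0 and the glycosylation-blocking control 100, at or above a set limit in every replicate; inconclusive = mean reaches the limit but not every replicate does; inactive = mean below the limit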;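 also: luciferase carries N-glycosylation sites so blocking glycosylation raises the light; 0% = median of neutral control wells and 100% = median of 100 nM tunicamycin wells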
PAX8 inh HTS: PAX8 transcriptional activity inhibition; inhibition, % at 12.6 µM; 1.2% of 360,000 active; RMG-I TPO-luciferase reporter, SteadyGlo, 24 h;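 active = mean replicate inhibition at least 60% with every replicate also reaching 60%; inconclusive = only one of the two criteria is met; inactive = mean below 60% and not all replicates reaching 60%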;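 also: luciferase light reporting Pax8 driven TPO promoter activity; plate controls were median of neutral control wells for no effect and mitoxantrone controls for full effect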
NSD2 inh: NSD2 (human) methyltransferase inhibition. O96028. NSD2 peptide methylation, AlphaScreen, 120 min. inhibition, % at 12.5 µM. 0.54% of 310,000 active. AID 743445; in the data active = inhibition above about 50%
Env fusion inh: inhibitors of HIV Env-mediated cell fusion; HeLa-JRFL Env/CEM21 cell fusion, luciferase; inhibition, % at 12.3 µM; 1.1% of 360,000 active;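 active = mean replicate inhibition score of at least 50 and every replicate individually at or above 50; inconclusive = only one of the two criteria met; inactive = mean below 50 and not all replicates reaching 50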;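 also: 0% = plate neutral controls and 100% = maraviroc near 300 nM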
* = called active by the depositor; ? = inconclusive; . = no result shown; [ ] = dose if it differs, or a comment.

SMILES	EBV LMP1 NFkB	Shn3 3UTR inh	Glyco luc inh	PAX8 inh HTS	NSD2 inh	Env fusion inh
CCCNC(=O)N1C[C@@H]2[C@H](c3ccccc31)[C@@H](CO)N2C(=O)Nc1ccc(F)cc1	.	.	.	26	.	.
C[C@H](CO)N1C[C@H](C)[C@H](CN(C)S(=O)(=O)c2ccccc2)Oc2ccc(NC(=O)CCCCCC(=O)Nc3ccccc3N)cc2CC1=O	.	.	.	20	.	57*[16.7 µM]
C[C@@H]1CN([C@@H](C)CO)C(=O)Cc2cc(NC(=O)C3CC3)ccc2O[C@H]1CN(C)Cc1ccccc1	.	.	.	3	.	-6[16.7 µM]
CCN1CCN(Cc2ccc(NC(=O)c3ccc(C)c(NC(=O)c4ccno4)c3)cc2C(F)(F)F)CC1	47*	18	-10	-16	.	-5
Cc1ccc(C(=O)c2cc([N+](=O)[O-])ccc2N2CC(C)OC(C)C2)cc1 (stereo not drawn)	5	4	13	9	7	-1
COc1ccc(S(=O)(=O)Nc2ccc3c(c2)C(=O)N([C@@H](C)CO)C[C@H](C)[C@H](CN(C)C(=O)NC(C)C)OCCCC[C@H](C)O3)cc1	.	.	.	7	.	93*[16.7 µM]
COCC(=O)N1CC2(C1)CN(C(=O)NC1CCCC1)[C@H](CO)c1c2c2ccc(OC)cc2n1C	.	.	.	-11	.	.
CC(C)NC(=O)N[C@H]1CC[C@@H](CC(=O)N2CCCCC2)O[C@@H]1CO	.	.	.	1	.	-4[16.7 µM]
CO[C@H]1CN(C)C(=O)c2ccc(NS(=O)(=O)CC(F)(F)F)cc2OC[C@H](C)N(C(=O)c2ccc3c(c2)OCO3)C[C@H]1C	.	.	.	1	.	-12[16.7 µM]
C[C@H](CO)N1C[C@H](C)[C@H](CN(C)C(=O)NC2CCCCC2)Oc2cc(C#Cc3cccc(F)c3)ccc2S1(=O)=O	.	.	.	84*	.	25[16.7 µM]
CC(=O)NC(c1cc(Cl)c2ccccc2c1O)C(C)C (stereo not drawn)	4	27	3	12	.	6
O=C(OCn1ncc(Br)c(Br)c1=O)c1ccc(F)cc1	?	98*	-19	.	.	.
CC(C)(O)C#Cc1ccc([C@@H]2C[C@H]3CN(c4ccccc4)C(=O)[C@]34CCCN24)s1	54*	95*	-19	?	3	-8
O=C(COc1ccc(-n2cnnn2)cc1)Nc1ccc(F)c(F)c1	-11	12	0	10	-1	74*
C[C@@H]1CN([C@@H](C)CO)C(=O)c2ccccc2-c2ccccc2CO[C@@H]1CN(C)Cc1ccccc1C(F)(F)F	.	.	.	45	.	.
COc1ccc(S(=O)(=O)N(C)C[C@@H]2Oc3c(NS(=O)(=O)c4ccc(Cl)cc4)cccc3C(=O)N([C@@H](C)CO)C[C@@H]2C)cc1	.	.	.	0	.	23[16.7 µM]
O=C(CN(Cc1ccccc1)S(=O)(=O)c1ccc(F)cc1)NCCC1=CCCCC1	7	-10	-2	.	-4	109*
O=C(N[C@H]1CC[C@H](CCn2cc(-c3ccccc3)nn2)O[C@@H]1CO)c1ccccc1F	.	.	.	24	.	21[16.7 µM]
COc1ccc(NC(=O)C2CCCN2S(=O)(=O)c2ccc3c(c2)CCC(=O)N3)cc1Cl (stereo not drawn)	-1	1	3	11	.	85*
CCOC(=O)[C@H]1[C@H]2COc3ccccc3[C@@H]2N2C(=O)c3c(C)cc(C)cc3NC(=O)[C@@]12C	-18	-6	0	3	.	89*
COc1ccc(S(=O)(=O)N(C)C[C@@H]2OCCCC[C@@H](C)Oc3ccc(NC(=O)Nc4ccccc4)cc3C(=O)N([C@H](C)CO)C[C@H]2C)cc1	.	.	.	19	.	76*[16.7 µM]
c1ccc2c(-c3cccc4nccn34)cncc2c1	.	13	-5	-4	2	55*
C[C@H]1CCCCO[C@@H](CN(C)Cc2ccc(C(F)(F)F)cc2)[C@@H](C)CN([C@@H](C)CO)C(=O)c2cc(NS(C)(=O)=O)ccc2O1	.	.	.	2	.	55*[16.7 µM]
CNC[C@@H]1Oc2ccc(NC(=O)Cc3ccccc3)cc2C(=O)N([C@H](C)CO)C[C@@H]1C	.	.	.	-1	.	1[16.7 µM]
CCn1c2ccccc2c2cc(/C=N/NC(=O)c3ccc(O)cc3)ccc21	84*	-11	23	41	-3	.
SMILES	EBV LMP1 NFkB	Shn3 3UTR inh	Glyco luc inh	PAX8 inh HTS	NSD2 inh	Env fusion inh
Cc1cccc(C)c1NC(=O)c1cc(S(=O)(=O)N2CCc3ccccc32)cn1C	1	-6	-1	-15	.	-5
O=C(NCc1ccccc1F)C1CC(=O)N(c2ccc3c(c2)OCCO3)C1 (stereo not drawn)	0	2	1	-12	0	-5
CCOC(=O)C1=C(CC)Nc2ccccc2N=C1NC(=O)CCNC(C)=O	-12	-2	0	-6	.	24
CC=Cc1ccc2n(c1=O)C[C@@H]1[C@@H](CO)[C@H](C(=O)N[C@@H](C)c3ccccc3)[C@H]2N1CC1CC1 (mixture of isomers)	.	.	.	-2	.	.
c1ccc(-c2ncc(CSc3nncn3-c3ccccc3)s2)cc1	-15	-1	-1	.	2	.
C[C@@H]1CCCCO[C@H](CN(C)CC2CCCCC2)[C@H](C)CN([C@H](C)CO)C(=O)c2cc(NS(=O)(=O)c3ccc(Cl)cc3)ccc2O1	.	.	.	95*	.	-13[16.7 µM]
Cc1noc(C)c1S(=O)(=O)N(C)C[C@@H]1Oc2ccc(NS(=O)(=O)c3cn(C)cn3)cc2CC(=O)N([C@@H](C)CO)C[C@@H]1C	.	.	.	.	.	-43[16.7 µM]
C[C@@H]1CN([C@@H](C)CO)C(=O)Cc2cc(NC(=O)Nc3ccc4c(c3)OCO4)ccc2O[C@H]1CN(C)Cc1ccc(C(F)(F)F)cc1	.	.	.	40	.	?
CC1CCc2c(sc(NC(=O)CSc3ncn[nH]3)c2C#N)C1 (stereo not drawn)	28	50	-7	26	-2	65*
CC(=O)N[C@@H]1CC[C@H](CCNC(=O)C2CC2)O[C@@H]1CO	.	.	.	11	.	-10[16.7 µM]
CCC(O)(CC)C(=O)NN(C(=O)CCl)c1ccccc1	-10	-1	-2	-19	2	61*
CN(C)CC(=O)N1[C@H](CO)[C@@H](c2ccc(-c3ccc(C(=O)N(C)C)cc3)cc2)[C@@H]1C#N	.	.	.	-10	.	-25[16.7 µM]
O=C(c1ccc(Cl)c(S(=O)(=O)N2CCCCCC2)c1)N1CCCCC1	5	-9	0	3	-1	-3
Cc1ccc(S(=O)(=O)N2CCN(S(C)(=O)=O)C2c2ccccc2)cc1 (stereo not drawn)	0	-3	0	.	.	.
CC(Cc1cccs1)NC(=O)Nc1cccc(Cl)c1 (stereo not drawn)	-15	11	-1	-29	-8	4
Cc1cccc(C)c1NC(=S)Nc1c(C)n(C)n(-c2ccccc2)c1=O	-3	3	0	76*	-3	.
CCOCCCNC(=O)c1cc2c(=O)n(CC)c3ccccc3c2s1	8	-6	41*	5	3	-28
O=S(=O)(NCc1ccccc1)c1ccc(S(=O)(=O)N(Cc2cccs2)CC2CCCO2)cc1 (stereo not drawn)	10	7	-7	.	2	61*
Cc1sc2nc(C3CC3)nc(SCC(=O)N3CCc4ccccc4C3)c2c1C	-5	10	-8	.	1	55*
